Test results: PubChem BioAssay (NCI)
Compounds without any hit were thinned out: in the full panel of roughly 79,000, 15% have a hit. Values without a mark were called inactive. Active and inactive are the calls of the source. No stated cut-off is given here; in the data, active means growth inhibition above about 70%; inactive means the rest.

Experiments:
[1] = NCI Yeast Anticancer Drug Screen. Data for the rad50 strain (AID 155);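 further: 0% = growth of vehicle-only cultures of the same strain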; conditions: S. cerevisiae rad50 strain growth inhibition, stronger effect = higher value
How it was run: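 Growth of the mutant yeast was measured after compound exposure and referenced to vehicle-treated cultures.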

[2] = NCI Yeast Anticancer Drug Screen. Data for the mec2-1 strain (AID 157); conditions: S. cerevisiae mec2-1 strain, stronger effect = higher value
How it was run: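 Compounds were applied to mec2-1 yeast cells. Their growth was then compared with that of vehicle-treated cultures to give growth inhibition.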

[3] = NCI Yeast Anticancer Drug Screen. Data for the sgs1 mgt1 strain (AID 161);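 further: 0% = growth of cultures given vehicle only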; conditions: S. cerevisiae sgs1 mgt1 strain, stronger effect = higher value
How it was run: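 This yeast growth screen uses a strain with defined DNA-repair lesions; compound-treated growth is compared with vehicle-treated growth.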

[4] = NCI Yeast Anticancer Drug Screen. Data for the cln2 rad14 strain (AID 165);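 further: 0% = growth equal to vehicle treated cultures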; conditions: S. cerevisiae cln2 rad14 strain, stronger effect = higher value
How it was run: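 Strain: cln2 rad14 yeast, altered in cell cycle control and DNA damage repair. Read-out: growth inhibition vs vehicle.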

[5] = NCI Yeast Anticancer Drug Screen. Data for the bub3 strain (AID 167); conditions: S. cerevisiae bub3 mutant strain, stronger effect = higher value
How it was run: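 Whole-cell yeast assay. The mutant strain was incubated with compounds, and growth inhibition was determined by comparison with vehicle-treated cells.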

[6] = NCI Yeast Anticancer Drug Screen. Data for the mlh1 rad18 strain (AID 175); conditions: S. cerevisiae mlh1 rad18 strain growth inhibition, stronger effect = higher value
How it was run: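 A repair-deficient yeast strain is exposed to test compound, and growth is scored relative to vehicle-treated controls.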

[7] = at 5.0 µM (retest, dose inferred, filed as 0.5)
[8] = at 50.0 µM (retest, dose inferred, filed as 5.0)

Row | Compound | growth inhibition [1, 7] | growth inhibition [1, 8] | growth inhibition ([1]; at 50.0 µM) | growth inhibition [2, 7] | growth inhibition [2, 8] | growth inhibition ([2]; at 50.0 µM) | growth inhibition [3, 7] | growth inhibition [3, 8] | growth inhibition ([3]; at 50.0 µM) | growth inhibition [4, 7] | growth inhibition [4, 8] | growth inhibition ([4]; at 50.0 µM) | growth inhibition [5, 7] | growth inhibition [5, 8] | growth inhibition ([5]; at 50.0 µM) | growth inhibition [6, 7] | growth inhibition [6, 8] | growth inhibition ([6]; at 50.0 µM)
1 | CC(=O)Nc1n[n+]([O-])c2cc(C)ccc2[n+]1[O-] | 96% (active) | 99% (active) | 99.2% (active) | 96% (active) | 99% (active) | 99.7% (active) | 93% (active) | 99% (active) | 99.4% (active) | 92% (active) | 99% (active) | 99% (active) | 95% (active) | 99% (active) | 99% (active) | 97% (active) | 99% (active) | 99.4% (active)
2 | Cc1ccc(C)c([N+](=O)[O-])c1 | -2% | 11% | 51.1% | 1% | -2% | 17.6% | -1% | -2% | 13.8% | 1% | 1% | -7.1% | -1% | 1% | 6.25% | 0% | 12% | 28.2%
3 | Cn1cc(NC(=O)c2cc(NC(=O)CCCCCCC(=O)Nc3cc(C(=O)Nc4cc(C(=O)NCCC(=N)N)n(C)c4)n(C)c3)cn2C)cc1C(=O)NCCC(=N)N | 87% (active) | 98% (active) | 91.8% (active) | 89% (active) | 99% (active) | 93.8% (active) | 82% (active) | 99% (active) | 93% (active) | 44% | 95% (active) | 91.3% (active) | 92% (active) | 98% (active) | 92.2% (active) | 90% (active) | 98% (active) | 92.2% (active)
4 | CC(C)c1ccc(C2C3=C(N=C4SCC(=O)N42)C(=O)c2ccccc23)cc1 (configuration not stated) | 7% | -6% | 86.7% (active) | -20% | 3% | 68.2% | -6% | 5% | 89.2% (active) | -31% | 8% | 83% (active) | -41% | 41% | 80.3% (active) | -39% | 2% | 42.2%
5 | COc1ccc2nc3cc(Cl)ccc3c(Nc3ccc(S(N)(=O)=O)cc3)c2c1 | 0% | 17% | 37.5% | 0% | 9% | -11.4% | 0% | 5% | -6.05% | 9% | 3% | -8.25% | -1% | 2% | -11.4% | 1% | 2% | -6.5%
6 | CC(C)(Br)C(=O)c1ccc([N+](=O)[O-])o1 | 49% | 99% (active) | 90.6% (active) | 62% | 100% (active) | 93.5% (active) | 85% (active) | 100% (active) | 89.4% (active) | 51% | 99% (active) | 84.2% (active) | 42% | 99% (active) | 91.8% (active) | 91% (active) | 99% (active) | 91% (active)
7 | O=C(O)C(Cc1ccccc1)N=Cc1ccc(O)cc1 (configuration not stated) | 70% (active) | 97% (active) | 11.1% | 58% | 99% (active) | 11.8% | 79% (active) | 98% (active) | 6.8% | 33% | 97% (active) | 43.8% | 43% | 98% (active) | 20.2% | 68% | 98% (active) | -1.05%
8 | CCOC(=O)c1cc(C)c(O)c(C(=O)OCC)c1 | -9% | 4% | -0.45% | -12% | -27% | 16.1% | 1% | 22% | 0.65% | 26% | 31% | 6.8% | 13% | 27% | 52.4% | -28% | -9% | -10.8%
9 | O=C(O)CCC/C(=N\Nc1ccccc1)C(=O)O | 5% | 97% (active) | 98.5% (active) | 2% | 99% (active) | 99.2% (active) | 6% | 97% (active) | 98.7% (active) | 0% | 99% (active) | 97.4% (active) | 1% | 98% (active) | 99% (active) | 7% | 98% (active) | 98.3% (active)
10 | C=CS(=O)(=O)c1ccc2ccccc2c1 | -100% | 97% (active) | 99.5% (active) | -22% | 98% (active) | 99.4% (active) | -20% | 98% (active) | 99.2% (active) | -34% | 97% (active) | 98.7% (active) | -35% | 97% (active) | 98.8% (active) | -93% | 97% (active) | 99% (active)
11 | CCOC(=O)c1ccc2c3c([nH]c2c1C)-c1ccccc1CC3 | 12% | 93% (active) | 93.5% (active) | -7% | 94% (active) | 94% (active) | 14% | 95% (active) | 94.7% (active) | -9% | 91% (active) | 90.7% (active) | 1% | 94% (active) | 94.2% (active) | 14% | 94% (active) | 91.9% (active)
12 | N#CC(CC(=O)O)C(c1cccc2ccccc12)c1cccc2ccccc12 (configuration not stated) | 10% | 99% (active) | 99.1% (active) | 17% | 99% (active) | 98.5% (active) | 4% | 98% (active) | 98.8% (active) | 4% | 99% (active) | 97.6% (active) | 17% | 99% (active) | 98.5% (active) | 17% | 99% (active) | 99.2% (active)
13 | CCCCCCCCCCNCCSSCCNC(C)=O | 89% (active) | 98% (active) | 99.2% (active) | 87% (active) | 99% (active) | 99.4% (active) | 97% (active) | 99% (active) | 99.3% (active) | 79% (active) | 92% (active) | 98.4% (active) | 90% (active) | 98% (active) | 99.5% (active) | 90% (active) | 99% (active) | 99.3% (active)
14 | COC(=O)CCCCC(=O)N(C(C)C)C(C)C | 4% | -10% | -8.6% | -5% | -1% | -14.4% | -11% | -11% | -19.8% | -2% | 11% | 76.3% (active) | 2% | 4% | -3.5% | 5% | -5% | 19.1%
15 | O=C(O)c1ccccc1/C=N/O | 1% | -4% | 1.5% | 2% | -2% | -4.2% | 0% | -2% | 3% | -2% | 1% | 93% (active) | 0% | -1% | 4.4% | 0% | -3% | 6.7%
16 | COC(=O)c1cccc2cccc(C(=O)Nc3ccc(C)cc3C)c12 | 74% (active) | 99% (active) | 86.2% (active) | 79% (active) | 99% (active) | 91.9% (active) | 60% | 99% (active) | 83.2% (active) | 33% | 99% (active) | 87.7% (active) | 76% (active) | 92% (active) | 90.5% (active) | 90% (active) | 99% (active) | 89.7% (active)
17 | Cc1cc(Cl)c(C(C)C)cc1O | 17% | 62% | 53.2% | -4% | 61% | 48.2% | 3% | 55% | 48.6% | 2% | 51% | 45% | 7% | 55% | 24.4% | 8% | 58% | 63.4%
18 | c1cc[c]([Sn]([S]c2ccccn2)([c]2ccccc2)[c]2ccccc2)cc1 | 100% (active) | 99% (active) | 99.5% (active) | 100% (active) | 99% (active) | 99.5% (active) | 99% (active) | 99% (active) | 99.1% (active) | 99% (active) | 99% (active) | 97% (active) | 96% (active) | 99% (active) | 99.2% (active) | 99% (active) | 99% (active) | 99.2% (active)
19 | N#Cc1ccc(Cl)cc1[N+](=O)[O-] | 31% | 97% (active) | 90.3% (active) | 15% | 98% (active) | 92% (active) | 36% | 96% (active) | 90.8% (active) | 38% | 96% (active) | 91% (active) | 52% | 97% (active) | 90.2% (active) | 42% | 96% (active) | 90.4% (active)
